Assay outcomes as filed in PubChem BioAssay.
sEH inhibitor = soluble epoxide hydrolase (human) inhibition; actives 0.34% (n = 91,000); inhibition, % at 2 µM; recombinant human sEH enzymatic activity assay; in the data active = inhibition above about 80%
MRP1 act = activators of MRP-1; AID 799; H69AR cells + doxorubicin, viability rescue, CellTiter-Glo; actives 0.61% (n = 140,000); viability increase, % at 10 µM;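 active = viability gain under doxorubicin at or above a set limit, the compound median plus 3 SD, cut at about 4.7% in these data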;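 note: MRP-1 overexpressing cells given doxorubicin 25 µM after compound pretreatment; 18-22 h compound pretreatment then 72 h with doxorubicin before readout; 0% = doxorubicin-only wells and 100% = vehicle-treated cells without doxorubicin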
sEH act = increases human soluble epoxide hydrolase activity | P34913 | purified human sEH enzymatic activity, activator screen | activation, % at 2 µM | actives 0.04% (n = 91,000) | AID 717; in the data active = activation above about 37%
MRP reversal = compounds reversing MRP-mediated drug resistance. H69AR cells + 2 uM doxorubicin, CellTiter-Glo, 72 h. differential viability (reversal), % at 10 µM. actives 0.04% (n = 85,000);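 active = viability drop by adding the cancer drug above about 55%, with treated viability meeting a 40% cutoff, limit read from the data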;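 note: viability without doxorubicin minus viability with 2 µM doxorubicin for each compound; larger differential means the compound sensitizes cells more to doxorubicin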
SDO1 yeast rescue = sdo1-depleted yeast growth rescue. z-score at 10 µM. S. cerevisiae sdo1-depleted JHY4D growth rescue, OD600 30 h; active compounds read high; pdr5 snq2 efflux-pump mutant strain. actives 0.21% (n = 140,000);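 active = z-score above 3 at both the 24 hr and the 30 hr optical density reads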;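 note: z-score against mean and SD of all compound wells on the same plate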
Phagocyt inh = blocks phagocytosis by macrophages; J774A.1 macrophage IgG-bead phagocytosis, imaging; inhibition, % at 5 µM; actives 0.07% (n = 110,000);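 active = inhibition above the mean of the plate negative controls plus 5 SD, cut at about 13% in these data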;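 note: phagocytic index as fraction of beads internalized from green versus red external bead signal; plate controls were DMSO negative control for no effect and cytochalasin-D positive control for full effect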
sdo1 rescue conf = confirmation of growth rescue in SDO1-depleted yeast, bone marrow failure | actives 44% (n = 440) | AID 949 | S. cerevisiae JHY4D (SDO1-depleted) growth rescue, OD600, 30 h; active compounds read high; efflux-deficient strain, SNQ2 and PDR5 mutated | OD recovery (test concentration not listed) | shares compounds with SDO1 yeast rescue;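 active = yeast growth recovered at 30 hours, either rising with dose fitted slope above 0.001 or with average optical density gain above 0.07, some results past the limit were not filed as active; inactive = growth falling with dose or no effect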;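 note: gain in OD600 from 0 h to 30 h averaged across all seven doses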
* marks the source's active call; other numbers are inactive results; . = no result shown. Hits are enriched below; roughly 1% of the tested compounds scored in any of these assays.

SMILES	sEH inhibitor	MRP1 act	sEH act	MRP reversal	SDO1 yeast rescue	Phagocyt inh	sdo1 rescue conf
Cc1nc(SCCO)c2oc3ccccc3c2n1	-22	-1	22	13	1.2	1	.
C=CCn1c(SCc2csc(-c3ccc(Cl)cc3)n2)nnc1-c1ccccc1OC	.	-3	.	.	-1.5	0	.
COc1ccccc1/C=C/C(=O)NC(=S)Nc1ccc(S(=O)(=O)N(C)c2ccccc2)cc1	12	-3	-10	.	2	.	0.047
CCn1ncc2c(OCc3ccc(C#N)cc3)cc(C)nc21	-8	0	6	-8	-0.65	1	.
CCOc1cc(C(=O)NCc2ccc(-c3nc4ccccc4o3)cc2)cc(OCC)c1OCC	1	-6	1	.	1.2	1	0.048
N#Cc1cc2c(nc1SCC(=O)Nc1sc3c(c1C#N)CCC3)CCC2	.	-4	.	-27	1.1	.	0.024
CCOC(=O)c1oc2ccccc2c1NC(=O)c1cccc(OC)c1OC	6	-5	-5	-28	-0.23	5	0.095*
CC(C)OC(=O)CSc1nnc(-c2ccccc2)n1N	-2	0	2	9	6.7*	-1	0.044
COc1cc(/C=N/NC(=S)N/N=C/c2cc(OC)c(OC)c(OC)c2)cc(OC)c1OC	.	-3	.	.	3*	1	0.03
CCOC(=O)CN1C(=O)C(Sc2nnc(-c3ccccc3OC)s2)CCc2ccccc21 (stereo unspecified)	-4	.	3	10	.	.	.
COc1cccc(CC2CC(=O)N(CCc3ccc4c(c3)OCO4)C2=O)c1 (stereo unspecified)	12	-1	-17	5	5.3*	1	0.088*
O=C(NCCO)c1nc(NCCO)c2ccccc2n1	4	-2	-6	9	5.6*	0	0.031
CCn1ccnc1C(O)c1ccccc1OC (stereo unspecified)	-2	-1	5	3	0.48	.	.
CCOC(=O)C(C)(C)C(=O)C(C)(C)C(O)c1ccccn1 (stereo unspecified)	3	-2	-1	-1	0.93	0	.
COc1ccc(CCNC(=O)c2cc(-c3ccc(C)c(C)c3O)n[nH]2)cc1OC	-3	-1	0	-5	2.3	0	0.053
O=C(Cn1c(COc2ccccc2)nc2ccccc21)Nc1cc(Cl)cc(Cl)c1	.	-3	.	.	-0.29	-8	.
COC(=O)c1c(C)[nH]c(C(=O)/C=C/c2cccc(Cl)c2)c1C	.	-5	.	.	11*	-4	0.052
O=C(Nc1cccc2c1[nH]c1ccccc12)C(F)(F)F	-2	-6	2	-9	-0.51	.	.
CC(C)Cc1cc(C(=O)NCCCN2CCOCC2)no1	.	.	.	6	.	.	.
O=C(COc1ncnc2ccccc12)Nc1cccc(S(=O)(=O)N2CCOCC2)c1	.	-1	.	.	3.6*	-10	0.066
Cc1ccc(/C=N/NC(=S)N2CCOCC2)cc1	.	4	.	.	0.6	.	.
CCCCCn1c(CN2CCCCC2CC)nc2c1c(=O)n(C)c(=O)n2C (stereo unspecified)	.	.	.	23	.	-1	.
O=C(NCCCN1CCN(CCCNC(=O)c2cccc([N+](=O)[O-])c2)CC1)c1cccc([N+](=O)[O-])c1	.	-3	.	.	11*	-3	0.055
C=CCNC(=S)NNC(=O)c1ccc(OCC(C)C)cc1	0	0	2	15	6.2*	.	0.094*
Cc1cccc(OCCNC(=O)c2cccc(Oc3ccc(C(F)(F)F)cc3[N+](=O)[O-])c2)c1	.	2	.	.	-0.68	-8	.
COc1cc(/C=N/NC(=O)CCC(=O)NCc2ccccc2)cc(OC)c1OC	.	-2	.	.	4.5*	-3	0.095*
N#CCCCCN1c2cccc3cccc(c23)S1(=O)=O	19	-2	-19	-7	-0.82	-2	.
CCN1CCN(CC(O)COCCOc2ccc(Br)cc2)CC1 (stereo unspecified)	.	-1	.	.	6.9*	0	0.041
CC(C)CNC(=O)NC1C(NC(=O)NCC(C)C)N(C)C(=O)N1C (stereo unspecified)	-1	-3	-1	-1	4.4*	0	0.073*
CC1CCN(CC(=O)N2c3ccccc3CCc3ccccc32)CC1	-13	-2	11	.	-0.41	.	.
